Assay outcomes: PubChem BioAssay, several laboratories
An excerpt weighted towards active compounds, which were near 2.4% of everything screened.
NadD inh = blocks S. aureus nicotinate mononucleotide adenylyltransferase; hit rate 0.78% among 360,000; inhibition, % at 20 µM; purified NadD enzyme, colorimetric absorbance read-out; AID 602399; in the data active means inhibition above about 26%
PP1 counter = blocks human PP1-alpha phosphatase, a PP5 counter-screen | inhibition, % at 6.7 µM | purified PP1alpha, OMFP fluorescence | P62136 | AID 2235 | hit rate 0.9% among 320,000;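 active means inhibition above the mean inhibition of all tested compounds plus 3 SD, computed separately for each screening campaign, cut at about 15% in these data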
PREPL inh = human PREPL enzyme inhibition; AID 2751; hit rate 0.68% among 320,000; recombinant PREPL, fluorescence polarization activity-based probe; inhibition, % at 5.96 µM; Q4J6C6; in the data active means inhibition above about 43%;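 further: 0% = enzyme with DMSO and 100% = wells lacking enzyme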
Rpn11 block = Rpn11 (human) deubiquitinase inhibition; O00487; AID 588493; human 26S proteasome, Ub4-pepOG fluorescence polarization; 20S core pre-blocked with epoxomicin; inhibition, % at 20 µM; hit rate 0.59% among 360,000;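 active means inhibition at 20 µM, scaled to each plate's controls, above about 33%, limit read from the data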
PP5 primary = PP5 (human) phosphatase inhibition | AID 1987 | P53041 | hit rate 0.18% among 320,000 | inhibition, % at 6.7 µM | purified PP5c, OMFP substrate fluorescence;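 active means inhibition above the campaign's mean inhibition across all tested compounds plus 3 SD, cut at about 9.5% in these data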;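 further: 0% = DMSO only and 100% = 100 µM cantharidin control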
Rpn11 confirm = confirmation of human proteasome Rpn11 inhibitors | shares compounds with Rpn11 block | purified human 26S proteasome, Ub4-pepOG fluorescence polarization; proteasome pretreated with epoxomicin | inhibition, % at 20 µM | hit rate 29% among 1,900 | AID 602318
MMP-2 counter = blocks human MMP-2, flagging nonselective RPN11 hits; hit rate 4% among 1,900; recombinant MMP-2, FRET peptide cleavage fluorescence; shares compounds with Rpn11 block; inhibition, % at 20 µM;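 further: human MMP-2 activated beforehand with APMA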
Target sequence (P08253 whole entry, looked up): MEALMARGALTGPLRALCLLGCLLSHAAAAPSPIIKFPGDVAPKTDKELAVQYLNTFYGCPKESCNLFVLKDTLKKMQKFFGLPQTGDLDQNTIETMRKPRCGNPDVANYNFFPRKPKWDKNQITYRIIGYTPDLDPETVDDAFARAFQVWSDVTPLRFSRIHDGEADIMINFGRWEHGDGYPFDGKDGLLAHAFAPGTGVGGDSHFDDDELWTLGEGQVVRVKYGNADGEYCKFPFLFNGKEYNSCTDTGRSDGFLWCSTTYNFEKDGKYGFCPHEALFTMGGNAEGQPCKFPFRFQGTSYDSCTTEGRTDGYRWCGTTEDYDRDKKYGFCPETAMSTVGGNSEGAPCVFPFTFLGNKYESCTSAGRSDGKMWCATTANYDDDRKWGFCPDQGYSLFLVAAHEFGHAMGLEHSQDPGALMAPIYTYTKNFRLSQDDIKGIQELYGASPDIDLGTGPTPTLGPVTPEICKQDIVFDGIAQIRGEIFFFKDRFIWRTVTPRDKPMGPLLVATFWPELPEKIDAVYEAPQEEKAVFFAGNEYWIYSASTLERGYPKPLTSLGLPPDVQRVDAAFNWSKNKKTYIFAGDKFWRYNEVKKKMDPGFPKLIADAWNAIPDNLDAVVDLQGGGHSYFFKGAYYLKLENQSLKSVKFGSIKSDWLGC
Thrombin inh = blocks bovine thrombin, flagging nonselective RPN11 hits; inhibition, % at 20 µM; AID 602333; hit rate 13% among 1,900; shares compounds with Rpn11 block; bovine thrombin cleavage of Ub4-pepOG, fluorescence polarization;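 active means mean inhibition at least 40% at 20 µM, or signal 3 deviations below plate average, so some actives read negative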;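 further: plate controls were thrombin with DMSO for no effect and buffer wells lacking thrombin for full effect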
Starred values were filed as active, the others as inactive; / = no result shown; + = active, no number; ! = not confirmed by another sample. Unless noted, no stated cut-off is given here; in the data, active means inhibition above about 40%; inactive means the rest.

SMILES	NadD inh	PP1 counter	PREPL inh	Rpn11 block	PP5 primary	Rpn11 confirm	MMP-2 counter	Thrombin inh
COc1ccc(C(=O)N2C(=S)NC(=O)/C2=C\c2ccc(C)cc2)cc1	19	11	-2	63*	1	107*	20	75*
C[N+](C)(CCOc1ccccc1)Cc1ccccc1 (tested in a mixture with another compound)	2	2	-18	0	2	/	/	/
CN1/C(=C\C=N\NC(=O)c2ccc(O)cc2)C(C)(C)c2ccccc21	10	2	-101	72*	-1	38	-31	7
COc1ccc(N(CC(=O)NCc2ccc3c(c2)OCO3)S(=O)(=O)c2ccccc2[N+](=O)[O-])c(OC)c1	-5	1	-10	56*	3	-12	-19	-7
O=C(N/N=C/c1ccncc1)c1sc2ccccc2c1Cl	7	1	9	-4	-2	/	/	/
Cc1c(N=C/C=C2/N(C)c3ccccc3C2(C)C)c(=O)n(-c2ccccc2)n1C	-3	-5	2	47*!	2	33	-8	30
N=C1/C(=C\c2ccc(SCc3ccccc3)o2)C(=O)N=C2SC(CC(=O)N3CCOCC3)=NN12	19	5	19	41*	0	8	-4	-4
COc1cc(C(=O)Nc2nnc(-c3sccc3C)s2)cc(OC)c1OC	-1	-4	10	174*	4	31	-52	64*
CC1(C)CC(=O)C=C(c2n[nH]nc2C2CCCCC2)C1	5	/	/	0	/	/	/	/
COc1ccc(C[C@H]2CN3C(=NC[C@@H]3C(C)C)N2C[C@H](C)NC(=O)c2ccc(C)c(Br)c2)cc1	-11	3	15	5	-5	/	/	/
O=C(/C=C/c1ccco1)N1CCN(c2ncccn2)CC1	0	1	0	-10	1	/	/	/
O=C(O)COc1ccc(C(NC(=O)c2c(F)cccc2F)NC(=O)c2c(F)cccc2F)cc1	-7	0	11	0	-1	/	/	/
CC1CCCCC12NC(=O)N(CC(=O)c1ccc(Cl)s1)C2=O (stereo not drawn)	1	-3	3	4	1	/	/	/
CCc1cc(Cn2nc(-c3ccccc3)cc2C(=O)NCc2cccc(Br)c2)on1	-5	/	-4	-1	/	/	/	/
O=[N+]([O-])c1ccc(/C=N/Nc2ccnc3cc(Cl)ccc23)o1	27	7	34	50*	1	39	-15	16
CCOC(=O)Cn1ncc(-c2ccccc2)c1N	0	0	10	169*	0	18	-31	-3
O=C(CSc1nc(-c2ccc(F)cc2)nc2c1Cc1ccccc1O2)Nc1cccc(C(=O)O)c1	10	/	/	+	/	0	2	82*
CC(=O)N1CC(C)Sc2ccc(S(=O)(=O)NC3CCCCC3C)cc21 (stereo not drawn)	-1	1	0	-6	-1	/	/	/
N#Cc1c(-c2ccco2)cc(C2CC2)nc1N	1	2	0	42*	-2	-7	-54	-4
Cc1cc(-c2ccc(S(=O)(=O)N(C)c3ccc(C)c(C)c3)s2)on1	-7	7	-39	40*	5	43*	9	40*
Oc1cc(Br)ccc1C=Nc1ccc(N2CCCCC2)cc1	2	3	24	48*	2	25	-26	9
O=C1N=C(c2ccccc2)C(c2ccccc2)N1 (stereo not drawn)	-1	0	18	0	-1	/	/	/
CNC(=O)c1ncoc1-c1ccc(Cl)cc1	-4	0	8	-1	-1	/	/	/
COc1cccc(/C=N/NC(=O)c2cc3cc([N+](=O)[O-])ccc3s2)c1O	43*	8	11	62*	5	34	-23	-19
CCOC(=O)CCC(=O)Nc1ccc([N+](=O)[O-])cc1C	-5	-4	9	138*	-2	-8	-31	-10
COc1ccc(/C(C)=N/NC(=O)CNC(=O)/C=C\c2ccccc2OC)c(OC)c1	2	0	1	2	4	/	/	/
